Here are results for 37 molecules from PubChem BioAssay (NCI).

Experiment [1] is described as follows: NCI Yeast Anticancer Drug Screen. Data for the rad50 strain (AID 155).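 Also: 0% = growth of vehicle-only cultures of the same strain.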 The settings on record: S. cerevisiae rad50 strain growth inhibition; at 50.0 µM; active compounds read high. A digest of the protocol: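 Readout: growth inhibition relative to vehicle-treated cultures. Compound exposure was carried out in a genetically defined yeast strain deficient in DNA damage repair.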

Experiment [2] is described as follows: NCI Yeast Anticancer Drug Screen. Data for the mec2-1 strain (AID 157). The settings on record: S. cerevisiae mec2-1 strain, at 50.0 µM, active compounds read high. The essentials:
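mec2-1 yeast strain, carrying an alteration in DNA damage repair or cell cycle control, was exposed to compounds; growth inhibition was measured relative to vehicle-treated controls.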

Experiment [3] can be described thus: NCI Yeast Anticancer Drug Screen. Data for the sgs1 mgt1 strain (AID 161).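 Also: 0% = growth of cultures given vehicle only.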 The following applies: S. cerevisiae sgs1 mgt1 strain, at 50.0 µM, active compounds read high. A digest of the protocol: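 Percent growth inhibition was derived by comparing compound-exposed mutant yeast with vehicle-exposed cultures. The strain carries alterations in DNA damage repair.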
Experiment [4] is described as follows: NCI Yeast Anticancer Drug Screen. Data for the cln2 rad14 strain (AID 165).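 Also: 0% = growth equal to vehicle treated cultures.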 The following applies: S. cerevisiae cln2 rad14 strain, at 50.0 µM, active compounds read high. The essentials:
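Yeast carrying cln2 and rad14 alterations (cell cycle control and DNA damage repair) were exposed to compounds. Growth inhibition was measured against vehicle-treated controls.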

The nature of experiment [5]: NCI Yeast Anticancer Drug Screen. Data for the bub3 strain (AID 167). The settings on record: S. cerevisiae bub3 mutant strain, at 50.0 µM, active compounds read high. The essentials: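 Readout: yeast growth inhibition, expressed relative to vehicle-only wells. The test organism is a mutant strain from a panel with lesions in DNA repair or checkpoint genes.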
Experiment [6] is described as follows: NCI Yeast Anticancer Drug Screen. Data for the mlh1 rad18 strain (AID 175). The settings on record: S. cerevisiae mlh1 rad18 strain growth inhibition; at 50.0 µM; active compounds read high. The essentials:
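Growth inhibition of the yeast strain was measured after compound exposure and expressed relative to vehicle-treated controls. The strain carries defined defects in DNA damage repair.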

The panel holds about 79,000 compounds, 15% with a hit somewhere; the sample as a whole holds those more often. Unmarked numbers belong to inactive results. Calls of active or inactive are those of the source. Rule as the data show it: active = growth inhibition above about 70%; inactive = the rest.

Consider `O=S(=O)([O-])[O-].O=c1[nH]cnc2[nH]ncc12.O=c1[nH]cnc2[nH]ncc12.[Cu+2]`, for which the growth inhibition in experiment [1] was -22.1%; in experiment [2], -7.95%; in experiment [3], -47.2%; in experiment [4], -32%; in experiment [5], -18.7%; in experiment [6], -18.1%.
Turning to `Nc1ccc(S(=O)(=O)S(=O)(=O)c2ccc(N)cc2)cc1`, the growth inhibition in experiment [1] is -0.1%; in experiment [2] it was 1.95%; in experiment [3], -3.55%; in experiment [4], 12.4%; in experiment [5] it was -0.9%; in experiment [6], -2.95%.
With `CCN(CC)CCCn1cnc2ncccc2c1=O`, the growth inhibition is -12.3% in experiment [1]; -5.7% in experiment [2]; 8.8% in experiment [3]; 21% in experiment [4]; -9.2% in experiment [5]; -3.3% in experiment [6].
In the case of `Cc1cccc(C)c1Nc1cc(=O)[nH]c(=O)[nH]1`, the growth inhibition in experiment [1] is -2.6%; in experiment [2], -2.75%; in experiment [3], 3.4%; in experiment [4], -33.2%; in experiment [5], -11.6%; in experiment [6] it was -12.2%.
On to `NC(=O)c1cn(Cc2ccccc2)c(=O)n1Cc1ccccc1`, for which the growth inhibition in experiment [1] was 9.75%; in experiment [2] it was 18.2%; in experiment [3] it was -3.2%; in experiment [4], 9.45%; in experiment [5] it was 23.8%; in experiment [6] it was 11.7%.
Turning to `Clc1nc2ccccc2s1`, the growth inhibition in experiment [1] is -32.4%; in experiment [2] it was -5.2%; in experiment [3], -24.8%; in experiment [4] it was -38%; in experiment [5], -21.1%; in experiment [6], 3.2%.
As to `CC(=O)Nc1ccc(/C=C/C(=O)c2sc(-c3cccnc3)nc2C)cc1`, the growth inhibition in experiment [1] was 33.2%; in experiment [2], 11.8%; in experiment [3], 3.25%; in experiment [4], 17.9%; in experiment [5] it was 17.5%; in experiment [6], 29.3%.
On to `COC(=O)c1ccccc1N=CCC(C)CCCC(C)(C)O` (configuration not stated), for which the growth inhibition in experiment [1] is -10.4%; in experiment [2], 4.4%; in experiment [3], 26.4%; in experiment [4], -8.4%; in experiment [5], 0.1%; in experiment [6], -5.05%.
`CCCCCCCCS(=O)(=O)NC`: the growth inhibition in experiment [1] was 0.95%; in experiment [2], -9.8%; in experiment [3] it was -8.75%; in experiment [4], -10%; in experiment [5] it was 16.4%; in experiment [6], 5.7%.
For the molecule `CCCC(=O)Nc1ccc(N=Nc2ccccc2)cc1`, the growth inhibition in experiment [1] is 8.15%; in experiment [2], 43.4%; in experiment [3], 58.3%; in experiment [4], -15.9%; in experiment [5] it was 46.1%; in experiment [6] it was 57.5%.
For the molecule `Nc1nc(-c2ccc(S(=O)(=O)O)cc2)cc(=O)[nH]1`, the growth inhibition is -9.6% in experiment [1]; -4.5% in experiment [2]; -10.7% in experiment [3]; 17.2% in experiment [4]; -27.4% in experiment [5]; 16.5% in experiment [6].
On to `COc1ccc(NC(=O)CN)cc1`, for which the growth inhibition in experiment [1] is 1.3%; in experiment [2], -9.9%; in experiment [3], 0.2%; in experiment [4] it was -2.55%; in experiment [5], 7.6%; in experiment [6], 0.7%.
`CC1=Cc2cc3[n-]c(cc4nc(cc5[n-]c(cc1n2)c(C)c5CCC(=O)O)C(CCC(=O)O)=C4C)cc3C.[Cu+2]`: the growth inhibition in experiment [1] is 0.9%; in experiment [2], -0.9%; in experiment [3], 10.3%; in experiment [4], -49.5%; in experiment [5], 15.2%; in experiment [6], -0.5%.
With `CCOc1cc[n+]([O-])cc1C`, the growth inhibition is -15.7% in experiment [1]; -9.6% in experiment [2]; 1.45% in experiment [3]; -8.2% in experiment [4]; -3.75% in experiment [5]; 13.1% in experiment [6].
For `CC(NC(=O)c1ccc(C(C[N+](=O)[O-])SCCC(=O)O)cc1)C(=O)O` (configuration not stated), the growth inhibition in experiment [1] was 18.9%; in experiment [2], 7.2%; in experiment [3] it was 26.2%; in experiment [4], 5.55%; in experiment [5], -15.9%; in experiment [6], 1.2%.
For `COc1ccc2nc3cc([N+](=O)[O-])ccc3c(Nc3ccc(S(=O)(=O)NC(C)=O)cc3)c2c1`, the growth inhibition was 76.3% (active) in experiment [1]; 36.4% in experiment [2]; 67.8% in experiment [3]; 36% in experiment [4]; 64.5% in experiment [5]; 75.2% (active) in experiment [6].
Take `C1=CC(c2ccccc2)C(c2ccccc2)C(c2ccccc2)=C1` (configuration not stated): the growth inhibition in experiment [1] was -16.6%; in experiment [2], 2.05%; in experiment [3] it was 8.8%; in experiment [4], -13.2%; in experiment [5], -4.95%; in experiment [6], -22.6%.
As for `CC1(C)c2ccccc2-c2nc3ccccc3nc2C1O` (configuration not stated), the growth inhibition in experiment [1] was 4.65%; in experiment [2] it was 18.8%; in experiment [3], -8%; in experiment [4], -14%; in experiment [5] it was 1.95%; in experiment [6], -9.7%.
With `C[N+]1(C)C/C(=C\c2ccc(O)cc2)C(=O)/C(=C/c2ccc(O)cc2)C1`, the growth inhibition was -0.75% in experiment [1]; -16.3% in experiment [2]; 4.05% in experiment [3]; -6% in experiment [4]; -9.75% in experiment [5]; -14.2% in experiment [6].
Turning to `Cc1nc([N+](=O)[O-])cn1CC(=N)N`, the growth inhibition was -23% in experiment [1]; -28.8% in experiment [2]; -16.1% in experiment [3]; -5.15% in experiment [4]; -25.6% in experiment [5]; -38.7% in experiment [6].
`CCCc1oc(C)cc1CC`: the growth inhibition in experiment [1] was 0.45%; in experiment [2] it was -22.4%; in experiment [3], 0.2%; in experiment [4] it was -1.95%; in experiment [5], -15.9%; in experiment [6] it was -10.2%.
In the case of `O=C1c2cc(Cl)ccc2-c2ccc(N=Cc3ccccc3Cl)cc21`, the growth inhibition in experiment [1] is 1.65%; in experiment [2], -1.55%; in experiment [3], -7.8%; in experiment [4], -89.5%; in experiment [5], 34.1%; in experiment [6], -1.35%.
Turning to `CCNc1nnc(N=Nc2ccccc2)s1`, the growth inhibition in experiment [1] was 0.5%; in experiment [2] it was 12.8%; in experiment [3], 13.4%; in experiment [4] it was -2%; in experiment [5] it was 7.55%; in experiment [6], 3.65%.
With `CCCc1c[nH]c(-c2ccc(-c3cc(CCC)c(C=O)[nH]3)s2)c1`, the growth inhibition was -44.8% in experiment [1]; -22.8% in experiment [2]; -35.9% in experiment [3]; -2.8% in experiment [4]; -28.9% in experiment [5]; -56.7% in experiment [6].
On to `CCN(CC)CCNc1cc2ccccc2c2sc3ccccc3c(=O)c12`, for which the growth inhibition in experiment [1] is 98.5% (active); in experiment [2], 99.2% (active); in experiment [3] it was 97.6% (active); in experiment [4], 98.8% (active); in experiment [5], 98.2% (active); in experiment [6], 98.3% (active).
As for `Cc1ccc(N2C(=O)/C(=C/c3ccc(N(CCC#N)CCC#N)cc3C)N=C2c2cc([N+](=O)[O-])ccc2Cl)cc1`, the growth inhibition in experiment [1] is 8.85%; in experiment [2], 14.5%; in experiment [3], 32.6%; in experiment [4], 35.2%; in experiment [5] it was 30.4%; in experiment [6], 19.9%.
With `C/C(=N\Nc1ccccc1Br)c1cccc(/C(C)=N/Nc2ccccc2Br)n1`, the growth inhibition in experiment [1] is -21.6%; in experiment [2], -1.55%; in experiment [3], -6.1%; in experiment [4], -11.6%; in experiment [5], 2.75%; in experiment [6], 6.2%.
In the case of `CN(C)CCCN1c2ccccc2Sc2cnccc21`, the growth inhibition in experiment [1] was 7.6%; in experiment [2], -8.2%; in experiment [3], -0.2%; in experiment [4], -0.05%; in experiment [5], -1.45%; in experiment [6], 15.3%.
Take `NCC(O)CSc1ccccc1` (configuration not stated): the growth inhibition was -10.6% in experiment [1]; 4.15% in experiment [2]; -6.85% in experiment [3]; -16.7% in experiment [4]; -1.3% in experiment [5]; -6.8% in experiment [6].
`CCOC(=O)C1=CN(Cc2ccccc2)C2ON=C(c3ccc(Cl)cc3)C2C1` (configuration not stated): the growth inhibition is 0.05% in experiment [1]; 2.3% in experiment [2]; -11.8% in experiment [3]; -2.35% in experiment [4]; -0.75% in experiment [5]; -0.6% in experiment [6].
Consider `CS(=O)(=O)OCC(O)C(O)C(OS(C)(=O)=O)C(O)COS(C)(=O)=O` (configuration not stated), for which the growth inhibition in experiment [1] is 7.1%; in experiment [2], 1.75%; in experiment [3], -7.75%; in experiment [4], 21.3%; in experiment [5], -8.55%; in experiment [6], 7.35%.
As for `Nc1nc(SCCc2ccccc2)nc2nc3c(c(-c4ccccc4)c12)CCCC3`, the growth inhibition in experiment [1] was -23.3%; in experiment [2], -10.6%; in experiment [3] it was -3.2%; in experiment [4], 2.35%; in experiment [5] it was 0.05%; in experiment [6], 5.1%.
For `CCN(CC)CCCC(C)n1c(SC)nc2cc(Cl)ccc21` (configuration not stated), the growth inhibition was -11.5% in experiment [1]; -32.9% in experiment [2]; 9% in experiment [3]; -32.6% in experiment [4]; 7.2% in experiment [5]; -7.7% in experiment [6].
Take `CC(=O)CC(=O)NC12CC3CC(CC(C3)C1)C2`: the growth inhibition in experiment [1] is -12.4%; in experiment [2], -18.3%; in experiment [3] it was -27.6%; in experiment [4], -3.95%; in experiment [5], -23.1%; in experiment [6], -1.55%.
`COC(=O)CC1=NNC(=O)C1`: the growth inhibition was -11.7% in experiment [1]; -15.1% in experiment [2]; -14% in experiment [3]; -18.1% in experiment [4]; -7.35% in experiment [5]; -19.8% in experiment [6].
For `CCSC(=S)S`, the growth inhibition was -0.35% in experiment [1]; -23% in experiment [2]; -12.2% in experiment [3]; 7.15% in experiment [4]; 0.25% in experiment [5]; -0.3% in experiment [6].
Turning to `N#Cc1nc(/C=C/c2cccnc2)oc1N`, the growth inhibition in experiment [1] was -1.9%; in experiment [2], 6.7%; in experiment [3] it was -8.1%; in experiment [4], -3.65%; in experiment [5], -6.55%; in experiment [6] it was -56.6%.
